Measurements published in the supplement of paper PMC11732987, “Enantioselective OTUD7B fragment discovery through chemoproteomics screening and high-throughput optimisation” (Communications Chemistry, 2025).
A number with no mark means an inactive call.

Key:
Assay in all cases: log2 ratio of Biotin-Ahx-Ub-VS probe labelling (fragment/DMSO); higher = less target engagement (more negative = stronger competition), active = hit call of the paper (q ≤ 0.05, log2 ratio ≤ -1)
Conditions in all cases: compound concentration: 200 uM; treatment time: 3 h
ALG13 = biological target: T1, ALG13 (UniProt Q9NP73)
T1 sequence (whole entry): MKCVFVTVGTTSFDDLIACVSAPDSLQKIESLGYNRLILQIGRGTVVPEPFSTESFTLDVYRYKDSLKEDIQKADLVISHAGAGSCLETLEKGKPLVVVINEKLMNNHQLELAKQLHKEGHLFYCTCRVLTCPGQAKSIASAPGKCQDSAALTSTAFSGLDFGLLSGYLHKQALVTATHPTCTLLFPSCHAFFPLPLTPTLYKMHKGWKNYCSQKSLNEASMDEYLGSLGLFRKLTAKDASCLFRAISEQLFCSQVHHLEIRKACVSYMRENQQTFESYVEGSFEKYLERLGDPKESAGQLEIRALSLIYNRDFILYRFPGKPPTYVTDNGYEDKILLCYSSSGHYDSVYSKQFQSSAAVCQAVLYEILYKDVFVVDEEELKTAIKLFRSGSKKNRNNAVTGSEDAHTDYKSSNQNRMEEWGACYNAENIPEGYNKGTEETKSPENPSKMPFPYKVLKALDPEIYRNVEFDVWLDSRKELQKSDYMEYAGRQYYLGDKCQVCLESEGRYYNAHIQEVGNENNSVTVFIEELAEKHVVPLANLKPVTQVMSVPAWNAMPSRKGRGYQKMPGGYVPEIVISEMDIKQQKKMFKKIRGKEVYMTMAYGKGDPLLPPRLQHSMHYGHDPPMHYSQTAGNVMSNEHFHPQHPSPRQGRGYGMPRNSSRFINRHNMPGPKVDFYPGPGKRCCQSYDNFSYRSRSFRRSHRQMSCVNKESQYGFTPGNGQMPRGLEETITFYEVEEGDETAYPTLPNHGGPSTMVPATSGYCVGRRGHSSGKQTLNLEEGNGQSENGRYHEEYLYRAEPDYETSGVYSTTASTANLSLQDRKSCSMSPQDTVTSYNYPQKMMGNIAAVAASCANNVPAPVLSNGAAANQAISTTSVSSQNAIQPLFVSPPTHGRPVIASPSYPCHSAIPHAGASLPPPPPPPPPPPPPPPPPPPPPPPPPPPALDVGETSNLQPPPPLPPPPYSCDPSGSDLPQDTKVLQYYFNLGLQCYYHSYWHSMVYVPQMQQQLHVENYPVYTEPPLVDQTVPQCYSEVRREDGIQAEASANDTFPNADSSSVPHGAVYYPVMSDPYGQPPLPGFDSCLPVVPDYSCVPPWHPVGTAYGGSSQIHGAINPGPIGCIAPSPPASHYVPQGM
Summary of the method: (§1)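 HEK293T lysate (495 µg per sample, in Tris/CHAPS/IGEPAL buffer with protease inhibitors) was exposed in triplicate for 3 h to fragment at 200 µM or to vehicle, then to Biotin-Ahx-Ub-VS at 0.5 µM final for 1 h. Labelled DUBs were enriched on NeutrAvidin, digested with LysC and trypsin, and analysed by diaPASEF LC-MS/MS. Spectronaut label-free quantities were normalised to the global median, and values are average log2 ratios of fragment over vehicle from an unpaired t-test. Only proteins with ≥2 unique peptides were used.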

ATXN3 = ATXN3 (UniProt P54252)
Summary of the method: as §1

BAP1 = biological target: T2, BAP1 (UniProt Q92560)
T2 sequence (whole entry): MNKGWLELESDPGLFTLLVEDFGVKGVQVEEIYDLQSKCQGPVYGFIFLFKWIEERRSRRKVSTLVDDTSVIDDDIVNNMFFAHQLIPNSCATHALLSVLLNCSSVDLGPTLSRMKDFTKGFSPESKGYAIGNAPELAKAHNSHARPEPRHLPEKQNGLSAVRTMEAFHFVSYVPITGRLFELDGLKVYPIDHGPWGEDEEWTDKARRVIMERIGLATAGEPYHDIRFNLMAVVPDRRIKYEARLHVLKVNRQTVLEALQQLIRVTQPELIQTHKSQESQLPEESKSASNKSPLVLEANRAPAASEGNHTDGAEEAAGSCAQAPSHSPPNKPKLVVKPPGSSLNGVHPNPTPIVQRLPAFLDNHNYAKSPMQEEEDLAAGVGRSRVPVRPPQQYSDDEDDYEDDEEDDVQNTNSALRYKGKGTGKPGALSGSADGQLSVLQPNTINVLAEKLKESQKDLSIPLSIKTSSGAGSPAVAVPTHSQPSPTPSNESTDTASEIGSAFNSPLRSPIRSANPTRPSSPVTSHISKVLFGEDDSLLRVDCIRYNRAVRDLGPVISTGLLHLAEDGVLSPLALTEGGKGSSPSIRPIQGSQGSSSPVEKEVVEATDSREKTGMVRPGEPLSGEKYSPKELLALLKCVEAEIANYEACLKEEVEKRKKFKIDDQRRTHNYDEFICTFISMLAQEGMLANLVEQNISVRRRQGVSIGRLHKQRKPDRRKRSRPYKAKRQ
Summary of the method: as §1

EIF3F = EIF3F (UniProt O00303)
Summary of the method: as §1

EIF3H = EIF3H (UniProt O15372)
Summary of the method: as §1

FAM105A = biological target: T3, FAM105A (UniProt Q9NUU6)
T3 sequence (whole entry): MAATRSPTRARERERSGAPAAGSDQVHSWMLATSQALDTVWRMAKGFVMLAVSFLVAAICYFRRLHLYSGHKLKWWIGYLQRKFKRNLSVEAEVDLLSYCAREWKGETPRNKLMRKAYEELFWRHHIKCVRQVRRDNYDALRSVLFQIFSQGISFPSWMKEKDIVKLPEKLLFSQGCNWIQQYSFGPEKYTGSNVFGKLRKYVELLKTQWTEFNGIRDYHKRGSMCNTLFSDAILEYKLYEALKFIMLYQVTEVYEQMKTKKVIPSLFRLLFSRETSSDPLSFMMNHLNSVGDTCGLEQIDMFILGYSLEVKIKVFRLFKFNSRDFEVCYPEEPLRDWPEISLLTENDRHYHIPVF
Summary of the method: as §1

OTUB1 = OTUB1 (UniProt Q96FW1)
Summary of the method: as §1

OTUD4 = biological target: T4, OTUD4 (UniProt Q01804)
T4 sequence (whole entry): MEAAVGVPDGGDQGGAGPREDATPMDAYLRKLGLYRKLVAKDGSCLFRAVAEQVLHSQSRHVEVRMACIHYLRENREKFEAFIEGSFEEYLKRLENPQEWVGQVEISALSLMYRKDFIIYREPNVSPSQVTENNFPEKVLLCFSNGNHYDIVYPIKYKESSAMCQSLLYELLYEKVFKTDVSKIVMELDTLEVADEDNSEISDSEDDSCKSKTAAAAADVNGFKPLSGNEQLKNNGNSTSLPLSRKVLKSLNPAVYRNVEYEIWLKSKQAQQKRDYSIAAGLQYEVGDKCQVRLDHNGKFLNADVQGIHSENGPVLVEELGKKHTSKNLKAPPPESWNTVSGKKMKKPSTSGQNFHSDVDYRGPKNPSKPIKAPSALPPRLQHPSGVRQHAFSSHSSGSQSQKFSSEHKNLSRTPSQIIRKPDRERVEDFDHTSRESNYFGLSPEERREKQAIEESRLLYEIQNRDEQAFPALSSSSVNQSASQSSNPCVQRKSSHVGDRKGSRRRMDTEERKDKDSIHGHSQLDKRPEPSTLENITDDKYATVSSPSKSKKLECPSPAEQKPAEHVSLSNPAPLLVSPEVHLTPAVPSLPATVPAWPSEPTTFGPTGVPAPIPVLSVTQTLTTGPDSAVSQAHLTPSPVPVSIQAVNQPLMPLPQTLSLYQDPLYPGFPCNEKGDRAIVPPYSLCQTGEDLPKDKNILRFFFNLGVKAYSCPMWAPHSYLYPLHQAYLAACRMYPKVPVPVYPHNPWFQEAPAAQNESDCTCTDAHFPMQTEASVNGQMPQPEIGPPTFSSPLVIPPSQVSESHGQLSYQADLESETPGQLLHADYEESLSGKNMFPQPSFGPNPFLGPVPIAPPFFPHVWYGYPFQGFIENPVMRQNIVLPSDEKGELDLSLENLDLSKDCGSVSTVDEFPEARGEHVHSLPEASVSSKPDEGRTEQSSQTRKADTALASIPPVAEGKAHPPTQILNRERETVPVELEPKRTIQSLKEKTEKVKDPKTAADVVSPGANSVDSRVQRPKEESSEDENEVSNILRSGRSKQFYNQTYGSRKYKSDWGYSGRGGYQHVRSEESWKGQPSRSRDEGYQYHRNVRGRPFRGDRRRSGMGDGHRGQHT
Summary of the method: as §1

OTUD5 = biological target: T5, OTUD5 (UniProt Q96G74)
T5 sequence (whole entry): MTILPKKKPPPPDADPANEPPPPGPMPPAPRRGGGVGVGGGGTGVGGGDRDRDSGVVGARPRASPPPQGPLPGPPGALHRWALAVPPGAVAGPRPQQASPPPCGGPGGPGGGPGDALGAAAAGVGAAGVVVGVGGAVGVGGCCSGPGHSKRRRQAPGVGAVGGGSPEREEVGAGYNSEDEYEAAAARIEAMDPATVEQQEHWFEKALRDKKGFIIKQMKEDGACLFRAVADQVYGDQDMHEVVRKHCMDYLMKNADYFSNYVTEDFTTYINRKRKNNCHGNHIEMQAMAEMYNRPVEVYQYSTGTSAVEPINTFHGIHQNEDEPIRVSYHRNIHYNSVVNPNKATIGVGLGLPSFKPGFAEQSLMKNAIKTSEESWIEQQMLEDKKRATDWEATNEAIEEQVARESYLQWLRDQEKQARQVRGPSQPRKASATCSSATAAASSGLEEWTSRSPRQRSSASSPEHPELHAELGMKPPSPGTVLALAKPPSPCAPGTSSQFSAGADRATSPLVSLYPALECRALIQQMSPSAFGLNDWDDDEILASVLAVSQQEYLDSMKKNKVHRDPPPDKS
Summary of the method: as §1

Chain of ATXN3 (P54252 whole entry): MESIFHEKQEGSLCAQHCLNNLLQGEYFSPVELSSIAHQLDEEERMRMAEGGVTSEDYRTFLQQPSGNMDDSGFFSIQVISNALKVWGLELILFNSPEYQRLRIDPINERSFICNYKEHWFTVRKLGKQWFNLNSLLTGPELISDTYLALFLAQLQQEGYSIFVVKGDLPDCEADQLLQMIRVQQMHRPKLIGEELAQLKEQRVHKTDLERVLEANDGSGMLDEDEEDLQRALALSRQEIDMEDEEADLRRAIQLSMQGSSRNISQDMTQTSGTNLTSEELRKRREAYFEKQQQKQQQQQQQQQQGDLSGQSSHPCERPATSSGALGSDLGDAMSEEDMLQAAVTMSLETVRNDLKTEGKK
Chain of EIF3F (O00303 whole entry): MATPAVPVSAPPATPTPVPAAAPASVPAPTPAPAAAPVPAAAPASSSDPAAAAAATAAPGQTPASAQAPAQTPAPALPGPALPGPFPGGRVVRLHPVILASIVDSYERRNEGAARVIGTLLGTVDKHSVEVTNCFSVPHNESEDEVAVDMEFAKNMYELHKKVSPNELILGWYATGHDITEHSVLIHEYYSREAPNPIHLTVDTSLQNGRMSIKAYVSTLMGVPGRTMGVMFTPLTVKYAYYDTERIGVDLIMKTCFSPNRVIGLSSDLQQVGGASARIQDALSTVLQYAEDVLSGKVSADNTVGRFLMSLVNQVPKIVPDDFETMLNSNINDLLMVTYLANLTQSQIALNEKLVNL
Chain of EIF3H (O15372 whole entry): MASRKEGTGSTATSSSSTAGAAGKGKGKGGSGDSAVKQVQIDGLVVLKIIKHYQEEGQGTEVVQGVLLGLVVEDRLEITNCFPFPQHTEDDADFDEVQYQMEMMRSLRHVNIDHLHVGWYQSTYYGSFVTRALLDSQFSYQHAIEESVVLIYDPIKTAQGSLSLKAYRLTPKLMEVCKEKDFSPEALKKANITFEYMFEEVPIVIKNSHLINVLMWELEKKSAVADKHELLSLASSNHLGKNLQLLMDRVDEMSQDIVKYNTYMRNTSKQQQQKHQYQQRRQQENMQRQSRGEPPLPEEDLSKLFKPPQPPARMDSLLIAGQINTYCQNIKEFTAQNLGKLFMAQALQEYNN
Chain of OTUB1 (Q96FW1 whole entry): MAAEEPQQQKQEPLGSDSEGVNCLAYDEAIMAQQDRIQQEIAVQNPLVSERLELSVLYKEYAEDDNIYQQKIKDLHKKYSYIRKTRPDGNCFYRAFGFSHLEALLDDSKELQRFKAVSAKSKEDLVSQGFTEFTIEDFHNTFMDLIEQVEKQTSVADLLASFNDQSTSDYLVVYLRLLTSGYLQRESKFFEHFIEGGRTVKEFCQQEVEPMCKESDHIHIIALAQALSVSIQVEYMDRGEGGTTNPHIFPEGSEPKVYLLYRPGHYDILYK

Question: What does the source list for `O=C(CCl)N1CCC[C@@H]1c1ccon1`?
Answer: log2 ratio of Biotin-Ahx-Ub-VS probe labelling (ALG13): 0.188; log2 ratio of Biotin-Ahx-Ub-VS probe labelling (ATXN3): -1.28 (active); log2 ratio of Biotin-Ahx-Ub-VS probe labelling (BAP1): -2.4 (active); log2 ratio of Biotin-Ahx-Ub-VS probe labelling (EIF3F): -0.585; log2 ratio of Biotin-Ahx-Ub-VS probe labelling (EIF3H): 0.193; log2 ratio of Biotin-Ahx-Ub-VS probe labelling (FAM105A): 0.198; log2 ratio of Biotin-Ahx-Ub-VS probe labelling (OTUB1): -0.236; log2 ratio of Biotin-Ahx-Ub-VS probe labelling (OTUD4): -0.381; log2 ratio of Biotin-Ahx-Ub-VS probe labelling (OTUD5): -0.427
